From PMC4336329 (PLoS ONE, 2015)
In all, about 310,000 compounds went through this assay and about 14,000 (4.5%) showed an effect of 50% or more. Effects have a minus sign here. This excerpt belongs to a sample that is enriched for strong results.

molecular target: human ether-à-go-go-related gene (hERG) potassium channel (human, UniProt Q12809); test: primary screen, population patch clamp on CHO cells stably expressing hERG; higher = less effect of the substance
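Also: peak tail current of the secondary pulse compared with the same well before compound.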

Chain of human ether-à-go-go-related gene (hERG) potassium channel (Q12809 whole entry, looked up): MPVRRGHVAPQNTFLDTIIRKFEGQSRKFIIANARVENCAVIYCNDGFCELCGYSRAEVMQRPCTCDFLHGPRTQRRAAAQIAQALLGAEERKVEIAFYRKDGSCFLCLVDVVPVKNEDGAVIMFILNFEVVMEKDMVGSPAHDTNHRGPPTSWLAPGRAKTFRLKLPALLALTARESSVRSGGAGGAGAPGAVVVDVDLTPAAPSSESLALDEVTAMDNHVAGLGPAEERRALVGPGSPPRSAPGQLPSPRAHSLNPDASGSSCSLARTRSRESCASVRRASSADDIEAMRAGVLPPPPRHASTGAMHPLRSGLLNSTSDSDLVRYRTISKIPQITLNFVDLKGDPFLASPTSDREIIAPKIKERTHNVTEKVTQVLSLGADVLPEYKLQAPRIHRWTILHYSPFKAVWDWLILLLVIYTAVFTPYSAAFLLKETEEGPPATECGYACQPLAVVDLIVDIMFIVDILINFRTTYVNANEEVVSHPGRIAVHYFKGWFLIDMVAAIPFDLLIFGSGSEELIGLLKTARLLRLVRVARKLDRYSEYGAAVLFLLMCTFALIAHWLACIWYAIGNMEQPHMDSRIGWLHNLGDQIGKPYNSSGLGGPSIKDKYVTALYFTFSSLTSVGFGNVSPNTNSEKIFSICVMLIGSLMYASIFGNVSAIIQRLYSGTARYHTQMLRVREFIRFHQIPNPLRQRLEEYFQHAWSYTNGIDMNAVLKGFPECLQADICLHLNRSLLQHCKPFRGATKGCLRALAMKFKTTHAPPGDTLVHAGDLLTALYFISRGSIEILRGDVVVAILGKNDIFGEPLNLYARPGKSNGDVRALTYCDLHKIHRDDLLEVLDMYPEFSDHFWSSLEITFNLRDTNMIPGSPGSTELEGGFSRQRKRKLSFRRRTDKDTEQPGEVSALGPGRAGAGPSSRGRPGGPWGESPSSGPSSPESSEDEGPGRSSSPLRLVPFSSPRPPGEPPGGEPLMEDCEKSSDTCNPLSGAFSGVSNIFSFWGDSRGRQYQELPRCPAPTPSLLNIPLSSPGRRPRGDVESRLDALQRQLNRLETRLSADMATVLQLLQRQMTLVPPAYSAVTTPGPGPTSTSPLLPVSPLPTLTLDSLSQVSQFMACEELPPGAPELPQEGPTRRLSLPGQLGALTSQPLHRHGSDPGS

Compound | hERG current change (%, negative = inhibition) at 10uM [%]
Cc1cccc(NC(=S)NC(C)C(c2cccs2)N2CCN(C)CC2)c1C (stereo not drawn) | -60.5
CCC(C#CCN1CCCCC1)(CC)OCCC#N | 2.57
Cc1[nH]c(C)c(S(=O)(=O)N2CCN(c3cccc(C(F)(F)F)c3)CC2)c1C(=O)N1CCCCC1 | -1.72
O=C1CS/C(=N/N=C/c2ccccc2)N1Cc1ccco1 | 1.4
CC/C(C)=N/NC(=O)c1[nH]c2ccc(C)cc2c1-c1ccccc1 | 0.516
CCCOc1ccccc1C1CC(=O)NC2=C1C(=O)CCC2 (stereo not drawn) | -1.24
Cc1ccccc1CC1(CO)CCCN(C(=O)c2cccc(Cl)c2)C1 (stereo not drawn) | 1.01
OCCC1CN(Cc2cccn2-c2ncccn2)CCN1CCc1ccccc1 (stereo not drawn) | -68.2
O=C(C1=C[C@H](c2ccccc2)C[C@H](OCCCCO)O1)N1CCN(Cc2ccccc2)CC1 | -38.9
CCOc1ccc(CNS(=O)(=O)c2c(C)nc3scc(C)n3c2=O)cc1OC | 8.99
CCn1c(SCc2ccc([N+](=O)[O-])cc2)nnc1C(C)NC(=O)c1ccccc1Br (stereo not drawn) | -27.6
CCCn1cc([C@@H]2C[C@H]3CN(Cc4cccc(Cl)c4)C(=O)[C@]34CCCN24)c(C)n1 | -67.3
O=C(c1cccc2ccccc12)N1CCN(c2ccc([N+](=O)[O-])c(N3CCOCC3)c2)CC1 | -13.7
CN(Cc1cn[nH]c1-c1ccc(-c2ccccc2)cc1)CC1CCOCC1 | -46.2
CCc1ccc(NC(=O)CSc2nc(=O)n(CCN(C)C)c3c2CCCC3)cc1 | -24.2
CC(C)OC(=O)Nc1ccc2c(c1)N(C(=O)CCN(C)C)c1ccccc1CC2.Cl | -20.8
O=C(COC(=O)[C@@H]1CCCN1S(=O)(=O)c1ccc(Cl)cc1)NC1CCS(=O)(=O)C1 (stereo partly drawn) | -14.7
COc1ccc(NC(=O)CSc2nnc(C3CCCCC3)n2N)cc1OC | 21.9
COc1cc(O)c(C(CCN2CCCC(C)C2)c2cc(OC)c(OC)c(OC)c2)c(OC)c1 (stereo not drawn) | 5.07
CCCS(=O)(=O)N1CCCC(C(=O)NCCCN2CCN(c3ccccc3F)CC2)C1 (stereo not drawn) | -21.1
N=c1c2c(-c3ccccc3)c(-c3ccccc3)oc2ncn1CCCN1CCOCC1 | -79.2
Cc1cc(N2CCCC(C(=O)Nc3cccc(Cl)c3)C2)n2ncnc2n1 (stereo not drawn) | -38
C=CCNC(=O)CN1CCC(O)(c2ccc(F)cc2)CC1 | -5.8
COc1ccccc1NC(=O)c1ccc(S(=O)(=O)N2CCCC2)cc1 | -20.3

Compound | hERG current change (%, negative = inhibition) at 10uM [%]
CC(C)CC(=O)O/N=C1\C(=O)N(Cc2ccc(Cl)cc2)c2ccc([N+](=O)[O-])cc21 | -36.1
Cc1ccc(-c2nc(CSCC(=O)N3CCN(C(=O)c4ccco4)CC3)c(C)o2)cc1 | -32.7
CCN(CC)C(=O)C1CCCN(Cc2ccc3ccccc3c2)C1 (stereo not drawn) | -19
COc1ccc(C(CNC(=O)C2CC2)N(C)C)cc1 (stereo not drawn) | 1.52
COCCN(CCOC)C(=O)COC(=O)c1ccc(Cl)c(S(=O)(=O)N(C)c2ccccc2)c1 | -48.4
O=C(NCCc1nc2ccccc2[nH]1)/C(=C/c1ccc(F)cc1)NC(=O)c1ccco1 | -62.8
COC(=O)Oc1ccc(/C=C/C(=O)OC(C)C)cc1OC(=O)OC | 1.69
CCN(CC)CCN(Cc1cc2cc(C)ccc2[nH]c1=O)C(=S)Nc1ccccc1 | -50.6
CCOC(=O)C1(Cc2cccc(OC)c2)CCN(Cc2ccc(C)s2)CC1 | -67.1
CC(C)CCn1nnnc1CN1CCN(C(=O)c2ccco2)CC1.Cl | 16.8
COC(=O)C1=C(c2ccccc2OCc2ccccc2)C[C@@H]2CC[C@H]1N2C(=O)NCc1ccc(C(F)(F)F)cc1 | -4.61
COc1ccc(CCC(C)N2CCC(CO)(Cc3ccccc3)CC2)cc1 (stereo not drawn) | -73.4
O=C(Nc1ccc2c(c1)CCC2)C1CCCN(c2ncccn2)C1 (stereo not drawn) | -2.53
COc1ccc(O)c(/C=N/NC(=O)c2ccc(OCc3cccc(Br)c3)cc2)c1 | 9.95
COc1cc2[nH]c3c(=O)n(CCN(C(C)C)C(C)C)cnc3c2cc1OC | -13.3
CCCOC(=O)c1ccc(NC(=O)CC(C)(C)C)cc1 | -11.1
COc1ccc(-c2ncc(CN3CCN(CCC(C)C)C(CCO)C3)cn2)cc1 (stereo not drawn) | -43.4
O=C(COC(=O)CNC(=O)c1ccc(F)cc1)Nc1cccc(S(=O)(=O)N2CCCC2)c1 | -12
O=C(CN1CCCCCC1)NCCN1C(=O)S/C(=C\c2ccccc2Cl)C1=O | -9.34
COc1ccc(Nc2nnc(-c3ccc(O)cc3)c3ccccc23)cc1 | -64.8
Cc1cc(NC(=O)COC(=O)CC2CCCC2)c([N+](=O)[O-])cc1C | 9.34
COCCn1c(=O)[nH]c2cc(C(=O)NCC3CCCO3)ccc2c1=O (stereo not drawn) | -7.76
CC(c1ccccc1)N1CC(C(=O)N2CCN(c3ccccc3)CC2)CC1=O (stereo not drawn) | -27.2
Cc1ccc(CSc2[nH]c(=O)ncc2C)cc1 | 10.7

Compound | hERG current change (%, negative = inhibition) at 10uM [%]
O=C(NCCCn1ccnc1)c1cc2nc(-c3ccc(Br)cc3)cc(C(F)(F)F)n2n1 | -62.8
CCN1CCN(CC(O)COc2cccc(OC)c2)CC1.Cl (stereo not drawn) | 3.43
CCOC(=O)c1c[nH]c2c(C)ccc(Cl)c2c1=O | 20.9
Cc1nonc1OCCNCCNc1ccccc1[N+](=O)[O-] | -23.4
COc1ccc(C)cc1Nc1n[n+](-c2ccccc2)c(-c2ccc(SC)cc2)s1.[Cl-] | -1.4
CCOC(=O)CSc1nnc(CCc2nc3ccccc3[nH]2)n1C | -0.184
CC1CCCN(CCC(=O)c2ccc(Br)cc2)C1.Cl (stereo not drawn) | -64.4
CCn1c(SCC(=O)N/N=C/c2ccccc2OCC(=O)O)nnc1-c1ccc(C)cc1 | 3.57
Cc1ccc2c(c1)C1CN(C)CCC1N2C(=S)NC(=O)c1ccc(Br)cc1 (stereo not drawn) | -67.1
Cn1nc(-c2ccccc2)cc1NC(=O)c1cccs1 | 5.18
O=S(=O)(Nc1ccncc1)c1ccc(Cl)c(Cl)c1 | 18.4
O=C(c1ccc([N+](=O)[O-])cc1)N1CCSC1c1ccc(Br)cc1 (stereo not drawn) | -64.2
O=C(N=C1SC2CS(=O)(=O)CC2N1c1ccc(Cl)cc1Cl)C1CC1 (stereo not drawn) | -7.48
O=C(CSc1nc2ccccc2n1-c1ccccc1)Nc1ncc(Cl)cc1Cl | 12.1
CSc1cccc(NC(=O)Nc2ccccc2C(N)=O)c1 | 15.3
CCCCNC(=O)N1CCN(c2ccnc3cc(Cl)ccc23)CC1 | -78.2
O=C(CN1CCN(Cc2ccc3c(c2)OCO3)CC1)c1c[nH]c2ccccc12 | -63.5
O=C(CNc1cccc(S(=O)(=O)N2CCOCC2)c1)Nc1ccc(C(F)(F)F)cc1 | -44.2
Cc1ccccc1N1CCN(C2CCCN(C(=O)CCc3c(C)noc3C)C2)CC1 (stereo not drawn) | -46.3
C#CCOCCOCCOCCNc1nc(N2CCN(C(=O)[C@H]([C@@H](C)CC)n3cc([C@@H](N)CO)nn3)CC2)nc(N2CCN(C(=O)[C@H](CCCCN)n3cc([C@@H](N)CC(C)C)nn3)CC2)n1.Cl | -0.687
COc1ccc(C)cc1NC(=O)COC(=O)C1CC1 | 6.16
CSc1ccc(Cn2nnc(C(=O)NCc3ccccc3)c2N)cc1 | -0.141
Cc1cc(-c2ccccc2)nc2cc(C(=O)NCCCn3ccnc3)nn12 | -22.2
COC(=O)c1cnc(Oc2ccc(NC(=O)NC(=O)c3c(OC)cccc3OC)cc2)cc1C(F)(F)F | -14.1

Compound | hERG current change (%, negative = inhibition) at 10uM [%]
Cc1ccc2[nH]c(=O)c(CN(Cc3ccco3)C(=O)c3ccncc3)cc2c1 | -43.4
c1ccc(Sc2ncccn2)nc1 | 12.2
O=C(CNC(=O)c1cccs1)NCC(=O)OCc1ccc(F)cc1 | -13.1
Cc1ccc(NC(=O)C2CCN(S(=O)(=O)c3ccc4c(c3)CCCC(=O)N4)CC2)cc1N(C)C | -14.7
CCN1CCN(C(=O)/C(=C/c2cccs2)NC(=O)c2ccc(C)c(C)c2)CC1 | -75.6
Cc1ccc2nc(SCC(=O)N3CC(C)OC(C)C3)nc(=O)n2c1 (stereo not drawn) | -13
Cn1c(N)c(C(=O)COC(=O)c2ccco2)c(=O)n(C)c1=O | 5.09
Cn1ncc(C(=O)Nc2ccc(Cl)cc2)c1C(F)(F)F | -12
COc1cc2cc(CN(CCN3CCCC3)C(=O)Nc3ccc(F)cc3)c(=O)[nH]c2cc1OC | -7.92
CN(C)S(=O)(=O)c1cccc(NC(=O)COC(=O)c2ccc3c(c2)OCO3)c1 | -19.4
COc1ccc(COC(=O)C2CC(=O)N(Cc3ccc(C)cc3)C2)cc1 (stereo not drawn) | -58.3
COc1cccc(N2CCN(Cc3nc4ccccc4c(=O)[nH]3)CC2)c1 | -18.9
CCC(C)n1c(=N)c(C#N)cc2c(=O)n3cc(C)ccc3nc21 (stereo not drawn) | -70.9
OC(COC(c1ccc(Cl)cc1)c1ccc(Cl)cc1)CN1CCCC1 (stereo not drawn) | -77.4
Cc1ccc(-n2nc3c(=O)n(CCCC(=O)NCc4ccc(F)cc4)nc(C)c3c2C)cc1 | -76.5
Cc1ccc(C(=O)NC(C(=O)Nc2ccccc2)c2ccccc2)cc1 (stereo not drawn) | 19.7
O=C(NC(=S)N1CCN(c2ccc([N+](=O)[O-])cc2)CC1)c1ccccc1 | 0.58
CCOC(=O)C1=C(C)Nc2ccccc2N/C1=N\S(=O)(=O)c1ccc(Cl)cc1 | -7.32
Cc1ccc(N(CC(=O)Nc2c(C)cccc2C)S(C)(=O)=O)cc1 | 1.65
COc1ccc2c(c1OC)C(=O)N(C(C)C(=O)O)C2=O (stereo not drawn) | 10.1
CC1(C)C=C2[C@H]3CC[C@@H]4[C@@]5(C)CCC(=O)C(C)(C)[C@@H]5CC[C@@]4(C)[C@]3(C)CC[C@@]2(C(=O)O)CC1 | -1.05
